Source: ChEMBL document CHEMBL1157539, “Thousands of chemical starting points for antimalarial lead identification” (Nature, 2010)

Assays:
Format in all cases: functional
Plasmodium falciparum [1] = assay: GSK_TCMDC: Inhibition of Plasmodium falciparum 3D7 in whole red blood cells, using parasite LDH activity as an index of growth. Test compounds present at 2uM
Plasmodium falciparum [2] = assay: GSK_TCMDC: Inhibition of Plasmodium falciparum Dd2 in whole red blood cells, using parasite LDH activity as an index of growth. Test compounds present at 2uM
HepG2 = assay: GSK_TCMDC: Percent inhibition of human HepG2 cell line. Test compounds present at 10uM.

With `COc1c(C=NNc2nc(=Nc3ccccc3)[nH]c(=Nc3ccccc3)[nH]2)ccc(Br)c1O` the Inhibition (Plasmodium falciparum [1]) was 98%, the Inhibition (Plasmodium falciparum [2]) was 37% and the Inhibition (HepG2) was 63%.

For `COc1ccc(CN(C)CCCc2ccc(NC(=O)c3cccc4c(O)c5ccccc5nc34)cc2)cc1OC`, the Inhibition (Plasmodium falciparum [1]) was 99%, the Inhibition (Plasmodium falciparum [2]) was 54% and the Inhibition (HepG2) was 77%.

Compound `Cc1[nH]c2ccccc2c1C(=O)CSc1nn(-c2ccccc2)c(=S)s1` has an Inhibition (Plasmodium falciparum [1]) of 100%, an Inhibition (Plasmodium falciparum [2]) of 99% and an Inhibition (HepG2) of 0%.

With `O=[N+]([O-])c1ccc(N2CCCN(C(=S)Nc3ccc(F)cc3Br)CC2)nc1` the Inhibition (Plasmodium falciparum [1]) was 100%, the Inhibition (Plasmodium falciparum [2]) was 99% and the Inhibition (HepG2) was 4%.

`Cc1ccc(-n2nc(-c3ccccc3)c3cc(C(=O)NCCN)sc32)cc1` showed an Inhibition (Plasmodium falciparum [1]) of 92%, an Inhibition (Plasmodium falciparum [2]) of 43% and an Inhibition (HepG2) of 28%.

With `COc1ccc(-c2cccc(NC(=O)c3ccc(F)cc3)c2)cc1CN1CCCN(C)CC1.O=C(O)C(F)(F)F` the Inhibition (Plasmodium falciparum [1]) was 100%, the Inhibition (Plasmodium falciparum [2]) was 35% and the Inhibition (HepG2) was 26%.

`CCOC(=O)c1cncc(/C=C/c2cc(C)cnc2N)c1` showed an Inhibition (Plasmodium falciparum [1]) of 86%, an Inhibition (Plasmodium falciparum [2]) of 3% and an Inhibition (HepG2) of 4%.

In the case of `COc1ccc2c(=O)c(-c3ccc(OC(F)(F)F)cc3)c(C)[nH]c2c1`, the Inhibition (Plasmodium falciparum [1]) is reported as 97%, the Inhibition (Plasmodium falciparum [2]) is reported as 96% and the Inhibition (HepG2) is reported as 0%.

`COc1ccccc1/C=C/C(=O)N(C)C1CCN(CCCCCNC(=O)/C=C/c2ccc(Cl)c(Cl)c2)CC1` showed an Inhibition (Plasmodium falciparum [1]) of 83%, an Inhibition (Plasmodium falciparum [2]) of 63% and an Inhibition (HepG2) of 71%.

`CCOc1ccc(C(=O)Nc2cc(Br)c3c(c2)CNCC3)cc1Cl.Cl` gave an Inhibition (Plasmodium falciparum [1]) of 92%, an Inhibition (Plasmodium falciparum [2]) of 8% and an Inhibition (HepG2) of 13%.

Work on `COc1cc(NCC2(CNCc3cn(Cc4ccccc4)c4ccccc34)CCCCC2)nc2ccccc12.Cl` yielded an Inhibition (Plasmodium falciparum [1]) of 95%, an Inhibition (Plasmodium falciparum [2]) of 12% and an Inhibition (HepG2) of 65%.
